For eight compounds, growth results are on record in PubChem BioAssay (NCI).

Compounds without any hit were thinned out: in the full panel of roughly 83,000, 20% have a hit.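 96-well plates, one dose, 48 hours. Percent growth reported; active if below 10.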 A number with no mark means an inactive call. The source made the active and inactive calls.

Among the test systems are RPMI-8226 leukemia; OVCAR-8 ovarian; OVCAR-5 ovarian; OVCAR-4 ovarian; SK-OV-3 ovarian; IGROV1 ovarian; OVCAR-3 ovarian; HS 578T breast; NCI/ADR-RES ovarian; T-47D breast; BT-549 breast; MDA-MB-435 melanoma; SW-620 colon; MCF7 breast; HCT-116 colon; HCC-2998 colon; KM12 colon.
Common to all, as to assay: NCI-60 one-dose screen, 48 h (100 = growth as untreated, 0 = no growth, -100 = all killed)
What all share (conditions): 10 µM unless noted

As for `COc1ccc(/C=C(/C(=O)N2CCCC2)c2cc(OC)c(OC)c(OC)c2)cc1`, the growth was 8.53% (active) with RPMI-8226 leukemia; 40% in the assay on OVCAR-8 ovarian; 63.1% with OVCAR-5 ovarian; 68.9% in the assay on OVCAR-4 ovarian; 22.3% in the assay with SK-OV-3 ovarian; 49.9% with IGROV1 ovarian. The growth with OVCAR-3 ovarian is 5.36% (active); in the assay with HS 578T breast, 27.8%; in the assay with NCI/ADR-RES ovarian, 22%; in the assay with T-47D breast it was 42.4%; in the assay on BT-549 breast, 61.1%; in the assay on MDA-MB-435 melanoma, -18.3% (active). The growth in the assay with SW-620 colon was 22.1%; in the assay with MCF7 breast, 24.8%; in the assay on HCT-116 colon, 23.8%; in the assay on HCC-2998 colon it was 80.1%; in the assay with KM12 colon, 31.9%.

With `CC(C)NS(=O)(=O)c1cccc(-c2ccc3c4c(n(CCCN(C)C)c(=O)c3c2)-c2ccccc2C4=O)c1`, the growth with RPMI-8226 leukemia was 80.9%; in the assay with OVCAR-8 ovarian it was 76.4%; in the assay on OVCAR-5 ovarian it was 117%; in the assay with OVCAR-4 ovarian, 101%; with SK-OV-3 ovarian, 104%; in the assay on IGROV1 ovarian, 90%. In addition, the growth with OVCAR-3 ovarian is 110%; in the assay on HS 578T breast it was 99.8%; with NCI/ADR-RES ovarian, 103%; in the assay with T-47D breast, 97.1%; in the assay on BT-549 breast, 95.6%; in the assay on MDA-MB-435 melanoma, 92.9%. Besides, the growth was 57.4% with SW-620 colon; 38.8% in the assay on MCF7 breast; -66% (active) with HCT-116 colon; 96.8% in the assay with HCC-2998 colon; 93.9% in the assay on KM12 colon.

Consider `C/C(=N/Nc1nc2ccccc2n1C)c1ccccn1`, for which the growth is -17.5% (active) in the assay on RPMI-8226 leukemia; 0.773% (active) with OVCAR-8 ovarian; 35.3% with OVCAR-5 ovarian; 20.8% in the assay with OVCAR-4 ovarian; -0.894% (active) in the assay with SK-OV-3 ovarian; 18% in the assay with IGROV1 ovarian. The growth with OVCAR-3 ovarian is 10.3%; with HS 578T breast, 44.5%; in the assay with NCI/ADR-RES ovarian, -7.51% (active); with T-47D breast it was 8.05% (active); in the assay on BT-549 breast, 13.5%; in the assay on MDA-MB-435 melanoma it was 32.5%. Besides, the growth is 23.6% in the assay on SW-620 colon; 3.47% (active) in the assay on MCF7 breast; 2.75% (active) with HCT-116 colon; 39.3% in the assay on HCC-2998 colon; 19.7% in the assay on KM12 colon.

Consider `C#C[C@@]1(O)[C@@H](CO)O[C@@H](n2cc(-c3ccco3)c3c(N)ncnc32)[C@@H]1O`, for which the growth in the assay on RPMI-8226 leukemia was 80.3%; with OVCAR-8 ovarian it was 65.9%; with OVCAR-5 ovarian, 66.9%; in the assay on OVCAR-4 ovarian it was 61.2%; in the assay with SK-OV-3 ovarian, 26.3%; with IGROV1 ovarian it was -11.6% (active). The growth is 80.3% in the assay with OVCAR-3 ovarian; 49.8% in the assay on HS 578T breast; 61.7% in the assay on NCI/ADR-RES ovarian; -17.2% (active) in the assay on T-47D breast; 58.5% in the assay on BT-549 breast; 66.4% in the assay on MDA-MB-435 melanoma. In addition, the growth in the assay with SW-620 colon is 63.5%; in the assay on MCF7 breast, 13.9%; in the assay with HCT-116 colon, 68%; in the assay with HCC-2998 colon, 56.4%; in the assay on KM12 colon, 18.2%.

Turning to `Cc1[nH]c(N=Nc2ccccc2)nc1N=Nc1ccccc1`, the growth with RPMI-8226 leukemia is -2.66% (active); with OVCAR-8 ovarian it was 14.7%; with OVCAR-5 ovarian, 18.8%; with OVCAR-4 ovarian, 30.3%; with SK-OV-3 ovarian it was 39%; in the assay with IGROV1 ovarian it was -22.8% (active). Besides, the growth was 33.2% in the assay with OVCAR-3 ovarian; 61.5% in the assay with HS 578T breast; 0.979% (active) with NCI/ADR-RES ovarian; 30.5% in the assay with T-47D breast; 37.7% in the assay on BT-549 breast; 37.1% with MDA-MB-435 melanoma. The growth in the assay on SW-620 colon was 31.7%; with MCF7 breast, 15.3%; in the assay on HCT-116 colon, 11.1%; with HCC-2998 colon, 26.3%; in the assay on KM12 colon, 35.1%.

As for `O=C1Nc2ccc(Cl)cc2/C1=N/c1nc(-c2ccc(Cl)cc2)cs1`, the growth in the assay on RPMI-8226 leukemia is -2.3% (active); with OVCAR-8 ovarian it was 3.67% (active); with OVCAR-5 ovarian it was 26.2%; in the assay on OVCAR-4 ovarian it was 34.9%; in the assay with SK-OV-3 ovarian, 1.76% (active); in the assay on IGROV1 ovarian it was 16.6%. Further, the growth in the assay with OVCAR-3 ovarian is -13.6% (active); in the assay with HS 578T breast, 13.7%; in the assay on NCI/ADR-RES ovarian it was 57.7%; in the assay on T-47D breast, -3.94% (active); in the assay on BT-549 breast, 17.4%; in the assay on MDA-MB-435 melanoma, -82.3% (active). In addition, the growth is 12.9% in the assay with SW-620 colon; 5.81% (active) in the assay on MCF7 breast; 3.16% (active) with HCT-116 colon; 9.52% (active) with HCC-2998 colon; 1.73% (active) in the assay on KM12 colon.

`C/C(=C\c1cnc(C)s1)[C@@H]1C[C@@H]2O[C@@H]2CCC[C@H](C)[C@H](O)[C@@H](C)C(=O)C(C)(C)[C@@H](O)CC(=O)O1`: the growth was 23.2% in the assay with RPMI-8226 leukemia; 48% with OVCAR-8 ovarian; 38.9% in the assay on OVCAR-5 ovarian; 52.5% with OVCAR-4 ovarian; 24.4% in the assay with SK-OV-3 ovarian; 38.7% with IGROV1 ovarian. The growth is 2.54% (active) in the assay with OVCAR-3 ovarian; 39.1% with HS 578T breast; 6.61% (active) with NCI/ADR-RES ovarian; 33.6% in the assay on T-47D breast; 39.4% in the assay on BT-549 breast; 4.21% (active) in the assay with MDA-MB-435 melanoma. Also, the growth was 34.8% with SW-620 colon; 17.1% in the assay with MCF7 breast; 18.4% with HCT-116 colon; 18.6% with HCC-2998 colon; 24.6% with KM12 colon.

`CC1CCCN(CCCCCOc2ccc3oc4ccc(Cl)cc4c(=O)c3c2)C1` (stereo unspecified): the growth with RPMI-8226 leukemia is 61.8%; in the assay with OVCAR-8 ovarian, 75%; with OVCAR-5 ovarian, 70.4%; in the assay on OVCAR-4 ovarian it was 63.2%; in the assay with SK-OV-3 ovarian it was 91.9%; in the assay with IGROV1 ovarian, 68.7%. Besides, the growth in the assay on OVCAR-3 ovarian was 76.6%; with HS 578T breast, 84.7%; in the assay on NCI/ADR-RES ovarian, 73%; with T-47D breast, 64.8%; with BT-549 breast it was 80.3%; with MDA-MB-435 melanoma, 25.1%. Moreover, the growth with SW-620 colon was 56.6%; in the assay on MCF7 breast, 60.8%; in the assay with HCT-116 colon, 32.2%; in the assay with HCC-2998 colon, 78.3%; with KM12 colon, 59.4%.
